# Assay results as given in the supplement of paper PMC3334620.
# Over roughly 33,000 sequences, “E-score (-0.5 to 0.5)” has its median near -0.01; the highest 2% begin near 0.26. What follows is part of a selection rich in the highest values, with near analogues and random picks from the rest.
# Molecular target: Ste12 (UniProt P13574)
# Test: PBM E-score (8-mer binding enrichment) (E-score (-0.5 to 0.5)); higher = stronger / more preferred TF binding
# Conditions: protein concentration: 200 nM; construct: GST-DNA-binding domain
# Method: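 Universal 'all 10-mer' protein binding microarrays (Agilent AMADID 015681) probed with GST-tagged S. cerevisiae TFs (full-length or DBD) made by in vitro transcription/translation (PURExpress), about 100-200 nM. Bound TF was detected with fluorescent anti-GST. Each ungapped 8-mer (which stands for itself and its reverse complement) is scored by the PBM enrichment score (E-score), a modified Wilcoxon-Mann-Whitney statistic from -0.5 to +0.5, computed with the Universal PBM Analysis Suite. Scale: above 0.35 generally sequence-specific binding.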
# Chain of UniProt P13574 (P13574 whole entry): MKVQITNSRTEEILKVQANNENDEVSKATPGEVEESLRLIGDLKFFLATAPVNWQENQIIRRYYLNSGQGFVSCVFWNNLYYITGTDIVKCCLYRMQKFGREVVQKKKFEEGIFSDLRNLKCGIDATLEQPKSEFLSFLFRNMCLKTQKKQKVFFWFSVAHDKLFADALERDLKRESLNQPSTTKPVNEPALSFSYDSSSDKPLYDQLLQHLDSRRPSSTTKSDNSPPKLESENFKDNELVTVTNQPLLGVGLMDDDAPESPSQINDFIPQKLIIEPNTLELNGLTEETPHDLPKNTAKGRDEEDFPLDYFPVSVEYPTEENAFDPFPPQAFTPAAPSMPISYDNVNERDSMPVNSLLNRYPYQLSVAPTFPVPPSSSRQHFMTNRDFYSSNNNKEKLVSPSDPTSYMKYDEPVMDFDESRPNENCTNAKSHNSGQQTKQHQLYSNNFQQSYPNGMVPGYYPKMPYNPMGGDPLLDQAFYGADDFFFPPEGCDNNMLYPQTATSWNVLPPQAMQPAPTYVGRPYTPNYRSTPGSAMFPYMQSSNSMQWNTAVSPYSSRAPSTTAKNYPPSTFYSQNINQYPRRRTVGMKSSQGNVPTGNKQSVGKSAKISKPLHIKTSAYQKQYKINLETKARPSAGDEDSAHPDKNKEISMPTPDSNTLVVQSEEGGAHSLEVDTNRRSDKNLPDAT
row,Sequence,PBM E-score
1,AGATTATC,-0.0475
2,GCCAAATA,0.101
3,AAATTGTT,0.186
4,ACAAATTA,0.263
5,AGCTGTTG,-0.0338
6,CTGTGAAA,0.322
7,CTTTCAAA,0.246
8,AACCTAAA,0.324
9,GTTTTCAA,0.32
10,GAGATCTC,-0.14
11,TTTATAAA,0.271
12,TCTTAAAA,0.156
13,AAAAACAT,0.241
14,AAAAACCC,0.0736
15,AGATGAAG,0.102
16,CTTAATAA,0.232
17,CCAGGCTC,-0.124
18,TATTTACA,0.101
19,GAAATAAA,0.282
20,TGCCTGAA,-0.0642
21,AATACAAT,0.0948
22,ACAAACCT,-0.111
23,CTCTCCTC,-0.168
24,ATCAGGGG,-0.128
25,ACAAACAA,0.0589

row,Sequence,PBM E-score
1,CGATCTCC,-0.108
2,GGTTAAAA,0.256
3,CTCTCAAA,0.0271
4,TCTCAAAA,0.275
5,GGTGTTGA,-0.0828
6,CAAGAAAA,0.24
7,GACTTGCC,-0.305
8,CGGGCGGA,-0.012
9,AAAATATC,0.147
10,AGGGCGTA,-0.176
11,ATACGTTG,-0.0291
12,ATAGACTC,-0.133
13,GATTGAAA,0.243
14,AGTTGACG,0.019
15,ACCGTTTC,0.3
16,CCGCCCCC,-0.00614
17,ATGTATCC,0.0246
18,CAAAAATA,0.346
19,CGATGAAC,0.124
20,CAGATCAA,0.00349
21,AACTATGT,-0.0705
22,CGATAAAA,0.171
23,CGCTTGCC,-0.062
24,AAATTCTC,0.105
25,GAGCTCCC,-0.0992

row,Sequence,PBM E-score
1,AATGGGGG,-0.187
2,AGTGCGCC,-0.156
3,AGGCCAGC,-0.157
4,AGGCGGGC,0.0738
5,AGAACATC,-0.0976
6,CTTGTTGC,0.00409
7,CAGGCGGG,0.0689
8,ACATCTAA,0.114
9,GAAATTAA,0.294
10,AAACCCCG,0.28
11,ATTTTGTC,0.114
12,CCGCCAGG,-0.206
13,ATAATAAA,0.255
14,TACTGATA,0.198
15,CAAAAATG,0.182
16,ACCAACAG,-0.042
17,TGCTGAAA,0.24
18,CTAACGCA,-0.0702
19,CTCTTTAA,-0.122
20,TCATACCA,-0.0469
21,TCACGGAA,0.135
22,ATTGAGAA,0.277
23,GCTAACAA,-0.046
24,CGTTTCGC,0.296
25,AAGGTTTC,0.148

row,Sequence,PBM E-score
1,AAACATAG,0.205
2,CCGGAACC,0.0511
3,ATGATACC,0.0159
4,TTACCGAA,0.276
5,CAAGGAGG,-0.075
6,TGTGTGAA,0.284
7,ATAGCATA,-0.011
8,AACTATGG,-0.0761
9,CTTGAGTA,-0.208
10,AAAGCGGC,0.054
11,AAAAGTGG,0.139
12,GTCTAAAA,0.135
13,CTTGAAAC,0.479
14,GACAGAAA,0.168
15,AGACCACG,-0.255
16,AGAAGACA,-0.132
17,AGAGAGGG,-0.255
18,AGTCAGTG,-0.0387
19,GCGTTTAA,0.103
20,CGTTACAG,0.146
21,AATGGGAG,0.021
22,CGCGTTTC,0.234
23,CTGATACA,0.28
24,TATTAACA,0.164
25,GTCCACCA,-0.342

row,Sequence,PBM E-score
1,TTCATAAA,0.324
2,ATATTTAA,0.347
3,TATATAAA,0.267
4,ACCCAAAA,0.13
5,GTTATAAA,0.218
6,ACCCCTGA,0.128
7,GATGAACA,0.00898
8,CGTTTTGC,0.197
9,CCTTTCAG,-0.115
10,ATTATTTG,0.106
11,CCCAGCGG,-0.192
12,TATATTAA,0.22
13,CTTTGTAA,0.152
14,AAAACAAA,0.293
15,GTATCAAC,0.122
16,CCCGCCCA,0.332
17,AACGATTC,-0.0106
18,CTGACCGC,0.123
19,CTTTAATA,0.209
20,GTGATCGA,0.161
21,CAAAACGA,0.272
22,ATTGTAGC,0.0213
23,ATTTGAAA,0.366
24,CGGATGAA,0.268
25,GCAAGCAC,-0.125

row,Sequence,PBM E-score
1,ATTTCGGA,0.181
2,CCTGTTTA,0.0871
3,CTGTCAGA,0.0092
4,GGTTTTTA,0.166
5,ACGCAGGG,-0.0649
6,ATTGCCCC,0.0929
7,AGGTTACT,0.0862
8,ACTAAAAT,0.27
9,CAATTTAG,0.118
10,CGTTTTTA,0.165
11,CAAAATAG,-0.0251
12,CCATCCCC,0.0914
13,TGATAAAA,0.266
14,AACTATTA,0.0788
15,AAACAAAG,0.233
16,ATTTTTGC,0.236
17,CAATACCC,-0.00702
18,GAGTTTGC,0.0562
19,AACCCACA,-0.0351
20,ACGCGCGC,0.122
21,CGCCTCTA,-0.0334
22,ACAGCGAG,-0.00798
23,AATTTTAT,0.217
24,ACTCAAAA,0.165
25,GAGGATTA,0.0342

row,Sequence,PBM E-score
1,TGAGACAA,0.274
2,ATGTAACC,0.143
3,CGATTAAA,0.073
4,CCGCGCGC,0.24
5,GGAATCCC,0.0198
6,AGTGCAAA,0.101
7,CAAAAGTG,0.00054
8,TGTTGTAA,0.28
9,AAAACGCC,0.099
10,CACCCTGA,-0.00848
11,CGACAGAC,-0.00066
12,CGTTTGAG,0.111
13,CGTTTCCC,0.165
14,ATGAGGTC,0.0263
15,CCGTTTCC,0.139
16,ATACATAA,0.21
17,GTGTACAC,-0.224
18,ACATGAAA,0.283
19,CTTTAGCC,-0.029
20,CATTTAAA,0.277
21,CCCACATC,-0.0169
22,CCCTGACA,-0.0188
23,AATGGGGT,-0.0055
24,GAAACCAA,0.355
25,CTACCCTC,-0.0776

row,Sequence,PBM E-score
1,AAAAAAGG,0.244
2,AGTTTCAT,0.428
3,AAACATTA,0.207
4,GAATGATA,0.309
5,GTATGAAC,-0.018
6,TCCCGCAA,0.18
7,AGCTGGGG,-0.136
8,TCAAAAGA,0.202
9,AATTAATA,0.359
10,GGAGGACA,-0.106
11,CATAAAAA,0.175
12,AGCTAGTC,-0.133
13,CACTGAAG,-0.03
14,AAACCCCC,-0.122
15,GGGGCTAC,-0.0752
16,GCTGAGCC,-0.0937
17,ATTTTTCG,0.294
18,CAACCATC,0.109
19,AATAAGAA,0.276
20,GGGTAAAC,0.119
21,ATCAGCCA,-0.0331
22,GGCTACCC,-0.285
23,ACTAGAAA,0.244
24,TAATGAGA,0.168
25,AGTTTCGC,0.184

row,Sequence,PBM E-score
1,AGGGCTCC,-0.236
2,ATCTATGC,-0.0236
3,AGGAGGGA,-0.0567
4,CTTACAAA,0.143
5,AATGCTAG,-0.181
6,ATCGTTTG,0.0575
7,CATAAAAC,0.28
8,GCGTCCAA,-0.13
9,ATTTAATC,0.209
10,TTGTAAAA,0.315
11,CTAAAAAC,0.023
12,ATGGAAAA,0.186
13,CAAAAACA,0.153
14,CAAGTCGC,-0.3
15,GCCCCCAA,-0.0804
16,AACTTTGC,-0.0155
17,AAAAATTC,0.224
18,AGTAACAA,0.0502
19,ACTCGAAT,-0.144
